Sampled rows, rich in hits. Any-hit rate of the full collection: about 7.9%.
Marburg entry inh: blocks Marburg virus binding to or entry into cells; actives 1.8% (n = 300,000); Marburg virus pseudotyped entry inhibition, cell reporter; Potency, µM (top dose mostly 37.8 µM), inactives show at the top dose activity change, negative = inhibition, usual class: inhibitors; AID 540276; calls by dose curve; tested in HEK293 cells; also: potency is read from the fitted curve at half-maximal effect
HCMV inh: blocks human cytomegalovirus replication | activity change, negative = inhibition, % at 57.5 µM | AID 1259415 | actives 4.5% (n = 410,000) | HFF cells, HCMV-luciferase reporter, 72 h; stronger effect = lower value; in the data active = activity change below about -60%; inconclusive = no clear call, values can overlap the other calls; inactive = above about -39%
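Two-dose cell screen: HFF monolayers treated with compounds and infected with luciferase-expressing HCMV at 1 PFU/cell, 72 h at 37C, then lysed for luciferase measurement.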
LASV entry inh: Lassa virus entry inhibition; Lassa virus pseudotype entry inhibition, cell reporter; Potency, µM (top dose mostly 37.9 µM), for inactives: top-dose activity change, negative = inhibition, hits mostly inhibitors; actives 1.2% (n = 300,000); AID 540256; calls by dose curve; tested in HEK293 cells; also: potency is read from the fitted curve at half-maximal effect; nearly all actives have a fitted effect of over 50% in size
HCV inhibitor: blocks hepatitis C virus; Huh7.5.1 HCVcc-Cre infection, luciferase reporter, 44 h; Potency, µM (top dose mostly 41.8 µM), inactives show at the top dose activity change, negative = inhibition, hits mostly inhibitors; actives 3.4% (n = 340,000); active = well fitted inhibition curve with a large enough effect; inconclusive = small, poorly fitted or top-dose-only effect, or another doubt; inactive = no such curve, though single readings can be large or run the other way; also: potency is read from the fitted curve at half-maximal effect
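Seed cells (1,000/well) for 4 h; treat with compound and infect with HCVcc-Cre, moi about 0.5. Incubate 44 h, then detect luciferase activity.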
FMDV antiviral: blocks foot and mouth disease virus; FMDV antiviral cell-based qHTS; Potency, µM (series often up to 57.9 µM), for inactives: top-dose activity change, negative = inhibition, usual class: inhibitors; actives 1.2% (n = 410,000); AID 1159524; calls by dose curve; tested in HEK293T cells; also: read-out not given here; potency is read from the fitted curve at half-maximal effect; nearly all actives have a fitted effect of over 45% in size
* marks the source's active call; other numbers are inactive results; ? = inconclusive; . = no result shown; ! = a repeat was not active; [ ] = another dose, or the depositor's remark. % is scaled to controls: 0 for no effect and ±100 for the full control effect.

SMILES | Marburg entry inh | HCMV inh | LASV entry inh | HCV inhibitor | FMDV antiviral
Cc1ccc(O)c(NC(=O)c2ccc(Br)c(S(=O)(=O)N3CCCCC3)c2)c1 | . | -73* | ? | . | 0%
Cc1ccc(N2C(=O)NC(=O)/C(=C\c3cc(C)n(-c4sc5c(c4C#N)CCCC5)c3C)C2=O)cc1 | 2.5µM* | -19 | ? | -3% | ?
Cc1cc(O)c(C(c2ccccc2)N2CCC(C)CC2)c(=O)n1Cc1ccco1 (stereo not given) | . | 5 | 30%[46.1 µM] | . | -14%
O=C(c1cc(COc2ccc3ncccc3c2)on1)N1CCCC1 | ? | ? | -10% | 7.1µM* | -23%
COc1ccc(C(=O)Nc2ccc(N(C)Cc3ccccc3)c(C(=O)O)c2)cc1 | . | 2 | -10%[46.1 µM] | . | 10%
Cc1ccc(/C=C/C(=O)c2c(C)cc(C)[nH]c2=O)cc1 | 23µM* | -98* | ? | ? | ?
Cc1ccc(C)c(N2CCN(C(c3ccc(F)cc3)c3nnc(-c4ccccc4)o3)CC2)c1 (stereo not given) | ? | -22 | ? | . | -17%
COc1cccc(C(c2sc3nc(-c4ccco4)nn3c2O)N2CCC(O)CC2)c1 (stereo not given) | . | 5 | -19%[46.1 µM] | . | -3%
CCOC(=O)Cc1cc(C(=O)Nc2ccc(Br)cc2)sc1-c1ccc(C)cc1 | -19%[46.1 µM] | ? | ? | . | -25%
COc1ccccc1Nc1ccncc1[N+](=O)[O-] | . | -64* | . | 6% | 4%
CCN1C(=O)N[C@@H](c2ccccc2)[C@H](C(=O)OC)[C@H]1C | -12%[14.2 µM] | -14 | . | 24% | 16%
CCOC(=O)c1c(NC(=O)c2cccs2)sc(C(=O)N(C)C)c1C | 10%[46.1 µM] | -21 | 4% | 13µM* | 25%
CC(=O)Nc1sc(C)c(C)c1C(=O)OCC(=O)N(CC(C)C)c1c(N)n(Cc2ccccc2)c(=O)[nH]c1=O | 10%[46.1 µM] | -31 | 5% | 5µM* | -10%
COc1ccc(-c2cc(C)no2)cc1S(=O)(=O)N(C)c1cccc(C)c1 | . | -24 | . | ? | -7%
Cc1ccc(CNC(=O)C(=O)NCC2OCCN2S(=O)(=O)c2ccc(C)cc2)cc1 (stereo not given) | -29% | . | ? | . | -27%
Cc1ccc(NC(=O)c2cc(N3C(=O)C=CC3=O)ccc2N2CCOCC2)cc1 | -3%[46.1 µM] | ? | . | 10µM* | ?
O=C(Nc1ccccc1NC(=O)NC1CCCCC1)NC1CCCCC1 | 4.6µM* | -106* | 13µM* | 13µM* | 54%
C=CC[C@@H](CC(=O)N(CCO)Cc1ccccc1)C(=O)NC[C@@H](OC(=O)[C@@H](CC=C)CC(=O)OC(C)(C)C)c1ccccc1 | . | -9 | . | 10µM* | ?
O=C(Nc1ccccc1N1CCN(C(=O)c2ccc(Cl)cc2)CC1)c1ccc([N+](=O)[O-])o1 | ? | . | ? | ? | -20%
CC(Sc1ccccc1)C(=O)N1CCN(S(=O)(=O)c2ccccc2)CC1 (stereo not given) | 4% | -63* | -2% | 26% | -28%
O=C(COC(=O)CNC(=O)c1ccc([N+](=O)[O-])o1)Nc1ncc(C(F)(F)F)cc1Cl | . | -13 | . | 2.8µM* | -5%
CCN(CC)CC1C(=O)N(c2ccc(OC)cc2)C1c1ccccc1 (stereo not given) | 8.9µM* | -29 | ? | 1% | 40%
CCCCn1cc(S(=O)(=O)c2ccc(C)c(C)c2)c(=O)c2cc(F)c(N3CCN(C)CC3)cc21 | . | -2 | ? | . | 6%
O=C(O)c1cc(N=Nc2c(O)[nH]c3ccc([N+](=O)[O-])cc23)ccc1Cl | . | 1 | . | 8% | 10%
Cc1nn(Cc2ccccc2Cl)c(C)c1NC(=O)c1cc(-c2ccc(F)cc2)on1 | ? | 2 | -9% | 3.5µM* | -14%
SMILES | Marburg entry inh | HCMV inh | LASV entry inh | HCV inhibitor | FMDV antiviral
CC(C)=CCC/C(C)=C/CO/N=C1/C[C@@H](O)[C@@H](O)[C@@H]2[C@@H]3C(=O)N(C[C@@H]4CCCO4)C(=O)[C@H]3CC[C@@H]12 | 22%[14.2 µM] | . | . | . | .
Cc1ccc(C(=O)NCCN2CCCC2)cc1 | 3% | 27 | 4% | 3% | -19%
COc1cccc(-c2csc(N3CCN(C(=O)Nc4ccccc4OC)CC3)n2)c1 | -4% | 47 | 20% | -14% | 6%
COc1cc2c(cc1OC)[C@@H]1O[C@](CCCCN3C(=O)c4ccccc4C3=O)(C2)OC2=C1C(=O)c1ccccc1C2=O | -9%[14.2 µM] | . | . | . | .
CCn1cc(CCCC(=O)NCc2ccccc2OC)c2ccccc21 | . | 37 | . | ? | -21%
CCOC(=O)c1c(NC(=O)CCCOc2ccc(Cl)cc2)sc2c1CCC2 | . | 10 | -4%[46.1 µM] | . | 14%
Cn1c(-c2cccnc2)cc2cnc(Nc3ccc(F)cc3)cc21 | . | 31 | . | . | .
CC1CCc2[nH]c3ccc(C(=O)N(C)CC(=O)Nc4ccccc4Cl)cc3c2C1 (stereo not given) | -26% | -8 | -27% | ? | -1%
CCOC(=O)Nc1ccc2c(c1)N(C(=O)CN(CC)CC)c1ccccc1CC2 | 0% | 10 | 5% | -6% | -18%
O=S(=O)(NCCNc1ncc(C(F)(F)F)cc1Cl)C(F)(F)F | ? | -71* | -4% | ? | -6%
COc1cccc(OC)c1C(=O)Nc1cccc(S(=O)(=O)Nc2ccccc2Cl)c1 | . | 0 | . | -2% | -2%
CC(C)c1ccc(NC(=O)c2cc(S(=O)(=O)N3CCCCC3)cn2C)cc1 | . | 20 | 5%[46.1 µM] | . | -1%
Cc1ccsc1/C=N/NC(=O)c1ccc2c(c1)OCCO2 | 3.2µM* | 37 | ? | -16% | -15%
Cc1cccc(N2CCN(CC(=O)Nc3ccc(S(=O)(=O)N4CCOCC4)cc3)CC2)c1C | . | -67* | . | 10µM* | ?
CCOc1ccccc1CNC(=O)c1cnc2sc(N3CCOCC3)nn2c1=O | . | ? | 18%[46.1 µM] | . | -13%
CCOC(=O)c1c(C)[nH]c(C)c1C(=O)COC(=O)/C=C/c1ccc(OC(F)F)cc1 | ? | -4 | 11µM* | 32µM* | ?
O=C(CCl)Nc1cn(-c2ccccc2)nc1-c1ccccc1 | 16µM* | -96* | 4.1µM* | 2.8µM* | 20µM*
CNC(=O)CSc1nnc(NC(=O)Nc2ccccc2)s1 | . | 51 | -3%[46.1 µM] | . | 27%
C=CCn1c(=O)c(C(=O)NCc2ccc(Cl)cc2)c(O)c2ccccc21 | . | -66* | . | 3% | -28%
COC(=O)C1=C(C)N(c2cc(C)cc(C)c2)/C(=C/c2ccc(O)cc2)C1=O | . | -96* | . | ? | ?
CCOC(=O)C1(CCCc2ccccc2)CCN(C(=O)C2=C(C)OCCO2)CC1 | ? | -69* | ? | ? | -24%
O/N=C/c1cc(Br)ccc1OCc1ccccc1F | -17%[46.1 µM] | 42 | 25% | ? | 3%
COc1cc(/C=N/Nc2ccccn2)ccc1O | ? | 94 | ? | -23% | 7%
Cc1cc(C)c(NC(=O)C(=O)NCC(c2cccnc2)N2CCN(Cc3ccccc3)CC2)c(C)c1 (stereo not given) | . | -9 | 5%[46.1 µM] | . | ?
Cc1ccc(CN2CCN(C3CCNCC3)C(=O)C2=O)cc1 | . | -3 | 15%[46.1 µM] | . | -3%
COc1ccccc1CNCC(=O)Nc1cc(S(=O)(=O)N2CCCCC2)ccc1C | -29% | 20 | ? | ? | ?
COc1ccc2c(CNCc3ccco3)c(C(=O)O)n(Cc3ccc(F)cc3Cl)c2c1 | . | -4 | 1%[46.1 µM] | . | -17%

Screens (PubChem BioAssay)
